The results in this text go back to PubChem BioAssay.

Activity calls are given as the source filed them. Unless noted, the rule behind the calls is not given here.

For assay [1], the system named is XIP peptide (Xip251-270) binding. As to the kind of experiment: XIP fragment 251-270 binding compounds – biochemical, small-molecule microarray, fluorescence 635/667 nm, 0.1 µg/mL protein, primary screen (AID 1182). The conditions noted are these: fluorescent protein binding, 635 nm, higher = more signal, called active from +8 up or from −8 down.
The test system of assay [2] is XIP peptide (Xip251-270). As to the kind of experiment: compounds binding XIP fragment 251-270 – biochemical, small-molecule microarray, fluorescence 635/667 nm, 0.5 µg/mL protein, primary screen (AID 1183). The conditions noted are these: fluorescence 635 nm, higher = more signal.
Assay [3] in a line: blood-stage malaria parasite viability loss – strain 3D7, DAPI fluorescence, 100 nL, primary screen (AID 1184).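 Note: parasites grown inside human red blood cells in medium with human serum.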 The conditions noted are these: P. falciparum 3D7 growth, 3 d, higher = more signal.
Assay [4] has as its target Homeobox protein Hox-A13 (Mus musculus) (UniProt Q62424). As to the kind of experiment: disruptors of Hoxa13 oligonucleotide interaction – biochemical, fluorescence polarization, labeled oligonucleotide, primary screen (AID 1185). The conditions noted are these: Hoxa13:DNA binding, 15 min, higher = more signal, called active from +8 up or from −8 down. (Fluorescence polarisation rises when a labelled molecule tumbles more slowly, as on binding a larger partner.)

Assay [5] is described as follows: blockers of DNA damage checkpoint Chk1 activation – imaging, HeLa, hydroxyurea, phospho-Chk1 antibody, percent positive cells, primary screen (AID 1186). Particulars: hydroxyurea-induced phospho-Chk1 immunofluorescence imaging, higher = more signal.
A short description of assay [6]: blockers of DNA damage checkpoint Chk1 activation – imaging, HeLa, hydroxyurea, phospho-Chk1 nuclear intensity, primary screen (AID 1187). The conditions noted are these: hydroxyurea-induced phospho-Chk1 immunofluorescence imaging, higher = more signal.

Sequence of Homeobox protein Hox-A13 (Mus musculus) (Q62424 whole entry, looked up): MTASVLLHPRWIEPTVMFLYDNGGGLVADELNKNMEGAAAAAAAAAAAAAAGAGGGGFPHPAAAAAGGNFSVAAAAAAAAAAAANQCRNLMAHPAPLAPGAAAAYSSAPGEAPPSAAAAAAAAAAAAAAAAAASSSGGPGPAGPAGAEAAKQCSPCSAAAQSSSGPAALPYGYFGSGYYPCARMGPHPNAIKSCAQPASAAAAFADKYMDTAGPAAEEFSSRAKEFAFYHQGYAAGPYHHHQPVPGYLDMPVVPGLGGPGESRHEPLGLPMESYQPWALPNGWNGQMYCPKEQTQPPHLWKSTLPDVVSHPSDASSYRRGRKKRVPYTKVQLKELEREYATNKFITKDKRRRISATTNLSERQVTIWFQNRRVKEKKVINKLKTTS

Consider `COCCCNC(=O)[C@@]1(Cc2ccccc2I)c2ccccc2C(=O)N(C2CCCCC2)[C@H]1c1ccc(CO)cc1`, for which the composite z-score was 0.26 (inactive) in assay [1] and 0.744 in assay [2]. For the same compound, the z-score in assay [3] was -1.99; in assay [4], -5.35 (inactive); in assay [5] it was -0.0463 (inactive); in assay [6], 0.155 (inactive).

Turning to `O=C1N(Cc2ccccc2)c2ccccc2C[C@@]12N=C(c1ccc(OCCCO)cc1)O[C@H]2c1ccccc1`, the composite z-score in assay [1] was 1.85 (inactive); in assay [2], 0.541. The z-score is -2.52 in assay [3], -5.07 (inactive) in assay [4], 0.134 (inactive) in assay [5] and 0.553 (inactive) in assay [6].

For `COC(=O)[C@H]1N=C(c2ccc(OCCCO)cc2)O[C@H]1c1ccccc1N=[N+]=[N-]`, the values for the composite z-score in assay [1] and in assay [2] were 0.363 (inactive) and 0.75, respectively. The z-score in assay [3] was -2.1; in assay [4] it was -4.13 (inactive); in assay [5], -0.0771 (inactive); in assay [6], 0.193 (inactive).

Turning to `CCCC1(C(=O)OC)C=C2C(=C(C(C)C)C(=O)C2C)CN1` (configuration not stated), the composite z-score is -0.275 (inactive) in assay [1] and -0.619 in assay [2]. In addition, the z-score was 0.77 in assay [3], -6.18 (inactive) in assay [4], 0.493 (inactive) in assay [5] and 0.473 (inactive) in assay [6].

For `CC(=O)NCCCC[C@@H]1NC(=O)[C@H]2C[C@@H](C(=O)NCCCCCN)[C@@H](c3ccc(O)cc3)N2C1=O`, the results for the composite z-score in assay [1] and in assay [2] were 0.222 (inactive) and 0.562, respectively. Besides, the z-score in assay [3] was 0.0481; in assay [4], -2.29 (inactive); in assay [5], 0.32 (inactive); in assay [6], -0.163 (inactive).

Regarding `COCCCNC(=O)[C@@]1(c2ccc([N+](=O)[O-])cc2)CC(=O)N(C2CCCCC2)[C@@H]1c1ccc(CO)cc1I`, the composite z-score in assay [1] was 0.266 (inactive); in assay [2], 0.728. Besides, the z-score in assay [3] was -0.768; in assay [4], -4.5 (inactive); in assay [5] it was 0.237 (inactive); in assay [6], 0.36 (inactive).

Consider `C=CC[C@]1(C(=O)NCC(O)CO)N=C(c2ccc(OCCCO)cc2)O[C@H]1c1ccccc1CN=[N+]=[N-]` (some centres not stated), for which the composite z-score was 0.513 (inactive) in assay [1] and -0.201 in assay [2]. Moreover, the z-score is -2.5 in assay [3], -3.62 (inactive) in assay [4], -0.116 (inactive) in assay [5] and -0.482 (inactive) in assay [6].

Regarding `COC(=O)c1ccc(OC)c(/C=C\CC(OC(=O)c2ccncc2)c2ccccc2)c1` (configuration not stated), the composite z-score in assay [1] is 0.601 (inactive); in assay [2], 0.146. Also, the z-score in assay [3] was -1.33; in assay [4], -5.02 (inactive); in assay [5], -0.843 (inactive); in assay [6], -0.432 (inactive).

In the case of `OCCCc1cc[n+](Cc2cc3c(cc2Br)OCO3)cc1`, the composite z-score in assay [1] is 0.0084 (inactive); in assay [2] it was 0.579. Moreover, the z-score in assay [3] was -1.96; in assay [4], -2.45 (inactive); in assay [5] it was -0.0355 (inactive); in assay [6], 0.0561 (inactive).

Take `CCCC[C@@H](O)C1=C(C)Cn2c(=O)n(-c3ccccc3)c(=O)n2[C@H]1CO`: the composite z-score in assay [1] is -0.387 (inactive); in assay [2], 0.0389. Moreover, the z-score is 0.0686 in assay [3], -0.901 (inactive) in assay [4], -0.522 (inactive) in assay [5] and -0.621 (inactive) in assay [6].

Turning to `[N-]=[N+]=Nc1ccccc1C[C@@]1(C(=O)NCc2ccccc2)N=C(c2ccc(OCCCO)cc2)O[C@@H]1c1ccccc1`, the composite z-score in assay [1] is -0.116 (inactive); in assay [2], 0.746. Further, the z-score in assay [3] was -2.51; in assay [4], -2.4 (inactive); in assay [5], -0.603 (inactive); in assay [6] it was -0.942 (inactive).

For `COc1ccc(C(O)C2C=CC3C(=O)N(C)C(=O)C3N2Nc2ccccc2)cc1` (configuration not stated), the composite z-score in assay [1] is 0.488 (inactive); in assay [2] it was 0.592. Also, the z-score in assay [3] was -0.142; in assay [4], -3.64 (inactive); in assay [5] it was 0.158 (inactive); in assay [6], -0.0307 (inactive).

`O=C1NC(=O)C2C1C=CC(C(O)C(c1ccccc1)c1ccccc1)N2Nc1ccccn1` (configuration not stated): the composite z-score in assay [1] was 0.21 (inactive); in assay [2] it was 0.797. Also, the z-score was -0.315 in assay [3], -5.58 (inactive) in assay [4], -0.12 (inactive) in assay [5] and -0.319 (inactive) in assay [6].

`C=CC[C@@]1(C(=O)NCCCOC)N=C(c2ccc(OCCCO)cc2)O[C@@H]1c1ccccc1CN=[N+]=[N-]`: the values for the composite z-score in assay [1] and in assay [2] were 0.204 (inactive) and 0.44, respectively. For the same compound, the z-score in assay [3] is -2.25; in assay [4], -5.2 (inactive); in assay [5], -0.551 (inactive); in assay [6], -0.721 (inactive).

`COc1c(C)cc(-c2nc(-c3ccccc3)c3c(c2C)CO[Si]3(C(C)C)C(C)C)cc1C`: the results for the composite z-score in assay [1] and in assay [2] were 0.412 (inactive) and -0.487, respectively. Also, the z-score in assay [3] was -2.79; in assay [4] it was -0.848 (inactive); in assay [5], 0.157 (inactive); in assay [6], 0.0254 (inactive).

As to `Cc1ccc(S[C@]2(C(=O)NCc3ccccc3)CC(=O)N(Cc3ccccc3Cl)[C@@H]2c2ccc(CO)cc2)cc1`, the figures for the composite z-score in assay [1] and in assay [2] were 1.65 (inactive) and 0.825, respectively. Also, the z-score was -1.2 in assay [3], -2.65 (inactive) in assay [4], 0.172 (inactive) in assay [5] and 0.622 (inactive) in assay [6].

Turning to `CC1CC/C=C\[C@H]2OC34C=CCN(C(C)C)C(=O)[C@H]3N(C(C)CO)C(=O)[C@@H]4C2C(=O)O1` (some centres not stated), the composite z-score in assay [1] is -0.275 (inactive); in assay [2] it was 0.384. Besides, the z-score in assay [3] is -0.577; in assay [4], -5.82 (inactive); in assay [5], -0.829 (inactive); in assay [6], -0.249 (inactive).
